From PubChem BioAssay
Rows were chosen to be rich in hits. Some 5.7% of all compounds tested hit in one or more screens of this group.
Nrf2 inh = blocks Nrf2 signaling | A549 ARE-Fluc reporter, luciferase luminescence, 18-24 h | Potency, µM (top dose mostly 46 µM), inactives show top-dose activity change, negative = inhibition, hits mostly inhibitors | actives 2.1% (n = 360,000) | AID 504444; note: potency is the fitted concentration of half-maximal effect; nearly all actives have a fitted effect of over 60% in size
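Cells were seeded and rested 2 h, then exposed to compounds for 18-24 h. CellTiter-Fluor was read first as a viability measure. BugLite was added 15 min before the final luminescent read of ARE-luciferase activity in A549 cells.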
Giardia killer = Giardia lamblia killing | AID 540267 | activity change, % at 7.66 µM, hits read low | actives 0.15% (n = 340,000) | Giardia lamblia trophozoite viability; in the data active = activity change below about -80%; inconclusive = between about -30% and that limit;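 note: parasites exposed to compound for two days anaerobically before the ATP read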
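Luminescence from cellular ATP indicates surviving trophozoites (100 cells/well) following 48 hrs anaerobic compound treatment at 37 deg C; signal develops 15-30 min at room temperature.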
A549 tox = counter-screen for Nrf2 inhibitors: cytotoxicity in A549 cells | A549 ARE-Fluc cells, CellTiter-Fluor viability, 18-24 h | Potency, µM (highest dose often 46 µM), without a hit: at the top dose activity change, negative = cytotoxicity, hits mostly inhibitors | actives 0.16% (n = 390,000) | AID 504648; note: potency is the fitted concentration of half-maximal effect
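Cytotoxicity counterscreen: CellTiter-Fluor fluorescence was measured in A549 ARE_Fluc cells after 18-24 h of compound exposure in a concentration series. The subsequent BugLite luminescent read reports ARE-luciferase activity.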
KB-V1 MDR tox = kills drug-selected multidrug resistant KB-V1 cells; KB-V1 MDR cells viability, CellTiter-Glo, 72 h; Potency, µM (series often up to 46.1 µM), actives largely listed as cytotoxic; actives 3.4% (n = 400,000); AID 1347076; note: potency is the fitted concentration of half-maximal effect; nearly all actives have a fitted effect of over 60% in size
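Drug-selected KB-V1 cells, grown in DMEM lacking phenol red with 10% FBS, receive compound titrations; after three days at 37 degrees C, surviving cell ATP is quantified by CellTiter-Glo luminescence and responses normalized and curve-fitted.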
KB-3-1 tox = KB-3-1 parental cell cytotoxicity. actives 1.4% (n = 400,000). KB-3-1 viability, CellTiter-Glo ATP luminescence, 72 h. AID 1347075. Potency, µM (top dose mostly 46.1 µM), actives largely listed as cytotoxic; note: potency is the fitted concentration of half-maximal effect; nearly all actives have a fitted effect of over 60% in size
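72 h, 37 °C compound treatment of KB-3-1 parental cells; CellTiter-Glo added, 10 min, luminescence read. Data corrected against DMSO-only plates and normalized before curve fitting.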
PI4K2A block = blocks human PI4K2A kinase activity; AID 1346378; Q9BTU6; activity change, negative = inhibition, % at 76.9 µM; purified PI4K2A, ADP-Glo luminescence, 1 h; active compounds read low; actives 0.13% (n = 420,000); in the data active = activity change below about -50%; inconclusive = mostly about -30% to -49%;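 note: -100% = wells without enzyme as full effect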
Target sequence (Q9BTU6 whole entry, looked up): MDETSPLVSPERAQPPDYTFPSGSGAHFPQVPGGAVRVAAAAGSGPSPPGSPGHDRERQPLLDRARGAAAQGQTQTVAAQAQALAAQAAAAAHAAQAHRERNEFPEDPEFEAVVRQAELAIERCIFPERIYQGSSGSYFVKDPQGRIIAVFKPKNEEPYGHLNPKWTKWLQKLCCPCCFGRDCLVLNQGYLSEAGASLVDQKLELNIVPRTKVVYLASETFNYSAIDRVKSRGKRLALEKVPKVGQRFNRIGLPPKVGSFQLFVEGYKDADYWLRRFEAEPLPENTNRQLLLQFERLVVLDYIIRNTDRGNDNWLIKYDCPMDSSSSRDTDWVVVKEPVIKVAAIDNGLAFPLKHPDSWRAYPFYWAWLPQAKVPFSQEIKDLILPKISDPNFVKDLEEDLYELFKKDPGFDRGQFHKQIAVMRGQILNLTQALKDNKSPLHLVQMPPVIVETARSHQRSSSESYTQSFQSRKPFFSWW
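ADP-Glo luminescence measured ADP generated by PI4K2A enzyme (4 ug/mL before mixing) with 1.2 mM PI substrate (pre-mix) and 300 microM ATP (pre-mix). Tris pH7.5 buffer with MgCl2, Triton X-100; 1 h reaction at ambient temperature.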
An asterisk follows results filed as active; i = inactive; u = inconclusive; x = no result shown. Unless noted, calls come from the whole dose curve; as a rule, active = well fitted curve in the direction sought with a large enough effect; inconclusive = small, poorly fitted or top-dose-only effect, or another doubt; inactive = no such curve, though single readings can be large; an effect the other way counts as inactive or inconclusive. Unless noted, % is set by controls: 0 for no effect and ±100 for the full control effect.

SMILES | Nrf2 inh | Giardia killer | A549 tox | KB-V1 MDR tox | KB-3-1 tox | PI4K2A block
c1ccc(Cn2ccc3ccc(-c4ccc5ccn(Cc6cccc(-c7ccsc7)c6)c5c4)cc32)cc1 | x | x | x | x | x | -2
C/C=C1\[C@H]2C=C(C)C[C@]1(N)c1ccc(=O)[nH]c1C2 | x | x | x | x | x | -3
Cc1ccc(NC(=O)C2CCN(S(=O)(=O)c3cccs3)CC2)cc1C | 26µM* | 0 | -22% | u | i | 3
O=C(C1CCN(S(=O)(=O)c2cccnc2)CC1)N1CCN(c2ccc(Cl)cc2)CC1 | u | 9 | 2% | 6.5µM* | 13µM* | 1
O=C(CN1CCN(Cc2ccccc2Cl)CC1)N/N=C\c1ccccc1F | x | x | x | x | x | 0
CCCCN=c1scc(-c2ccc3c(c2)NC(=O)CO3)n1N=C1CCCC1 | x | -12 | -18% | u | u | -1
CC(=O)c1c(C)[nH]c(C(=O)OCC(=O)NCC(C)C)c1C | 10µM* | 11 | -14% | u | i | 7
Cc1cc(C)c2[nH]c(=O)c(C(c3nnnn3CC3CCCO3)N3CCC(C)CC3)cc2c1 (stereo not given) | 4% | 4 | -5% | 4.6µM* | i | -4
Cc1ccc(S(=O)(=O)N2CCN(CC(=O)NC3CCCc4ccccc43)CC2)c(C)c1 (stereo not given) | -12% | -11 | -20% | 4.1µM* | i | -6
Cc1cccc(COCC(Cc2ccccc2)N2CCN(C(=O)c3ccc(Cl)c(Cl)c3)CCC2=O)c1 (stereo not given) | -13% | -5 | -4% | u | u | 2
O=C(CSc1ccccc1C(=O)NCc1ccccc1)NC12CC3CC(CC(C3)C1)C2 | u | 8 | -12% | 5.8µM* | u | -4
Cc1ccc(NC(=O)/C=C/c2ccc3c(c2)OCO3)nc1 | u | -20 | -1% | i | 7.3µM* | 2
CCN(CCCNC(=O)CN1N=C(c2ccc(OC)cc2)CCC1=O)c1cccc(C)c1 | x | x | -7% | x | x | 0
CCOc1ccccc1N(CC(=O)NC(C)(C)C)C(=O)Cn1nnc(-c2ccc(C)o2)n1 | x | -7 | -2% | 2.9µM* | i | 2
O=C(NNC(=S)Nc1cccc(Cl)c1)c1ccccc1OC(F)F | 21µM* | -4 | -6% | u | u | 4
Cc1cccc(NC(=O)CSc2nc3n[nH]c(C)c3c(=N)n2-c2cccc(Cl)c2)c1 | x | x | -4% | x | x | 3
CC(C)C(=O)N1CCN(c2ccc(NC(=O)c3cccs3)cc2Cl)CC1 | -10% | -8 | 2% | i | i | 6
O=C(Cn1nc(-c2ccccc2)c2c(c1=O)CCCC2)Nc1ccc(F)c(Cl)c1 | u | x | u | u | 23µM* | -8
O=S(=O)(c1ccccc1)c1nc(Nc2cccc(O)c2)sc1Cl | 0% | 14 | 7% | u | 16µM* | 1
COc1ccc(OC)c(C2=Nn3c(nnc3C3CCCCC3)SC2)c1 | 21µM* | -19 | -18% | u | i | 1
c1nc(NCCCN2CCOCC2)c2cc(-c3ccc4c(c3)OCO4)ccc2n1 | -27% | x | 15% | i | i | x
CC1CCCC(NCC(O)COC(c2ccc(F)cc2)c2ccc(F)cc2)C1C (stereo not given) | u | 1 | u | 18µM* | u | 5
COc1ccc(Cn2ncc3c4sc(C)cc4n(C)c3c2=O)cc1F | 3% | x | -2% | x | x | x
COC(=O)[C@]12C[C@H](CC(=O)N3CCOCC3)C(=O)N(Cc3ccco3)C1=C[C@H](C(C)(C)C)O[C@@H]2C | x | x | x | x | x | -1
CCOC(=O)C[C@H]1c2ccc(C(F)(F)F)cc2S(=O)(=O)N1Cc1ccccc1 | -17% | -22 | -2% | u | i | 5
SMILES | Nrf2 inh | Giardia killer | A549 tox | KB-V1 MDR tox | KB-3-1 tox | PI4K2A block
O=C(c1ccc(CS(=O)Cc2ccc(Cl)cc2)o1)N1CCN(c2ccccn2)CC1 (stereo not given) | u | -4 | -8% | u | i | 2
CC(=O)/C(C#N)=C1\NC(=O)C(Cc2ccccc2C)S1 (stereo not given) | u | 16 | -9% | 5.8µM* | u | -8
O=[S+]([O-])(c1ccc(N2CCOCC2)nc1)N1CCN([S+](=O)([O-])c2c(F)cccc2F)CC1 | -20% | x | -1% | x | x | x
c1ccc(CCNc2nc(-c3ccccn3)nc3ccccc23)cc1 | 10µM* | -17 | u | i | 12µM* | -12
COC(=O)[C@]12C[C@H](CC(=O)NCc3cccc(C(F)(F)F)c3)C(=O)N(Cc3ccco3)C1=C[C@H](COCc1ccccc1)O[C@@H]2C | x | x | x | x | x | 1
O=C(CSc1ccccc1C(=O)NCc1ccccc1)NC1CCCCCCC1 | 2% | -19 | -8% | 3.3µM* | i | -4
O=C(CNc1nnnn1-c1ccccc1)N1CCCC1 | x | x | x | x | x | 1
O=C(NC(=S)N1CCOCC1)c1cn(-c2ccccc2)nc1-c1ccc(F)cc1 | -14% | -6 | -11% | 21µM* | i | -3
COc1ccc(C(=O)N/N=C\c2ccc(OC)c(COc3ccccc3Br)c2)c(OC)c1 | -21% | -13 | -4% | 16µM* | u | -2
CCOc1ccc(S(=O)(=O)N2CCC(C(=O)N3CCCCCC3)CC2)cc1C | 18µM* | -6 | 0% | u | i | 6
Cn1c(=O)c2c(ncn2CCCc2ccccc2)n(C)c1=O | -23% | -7 | u | 15µM* | u | -1
C/C=C(/C)C(=O)OC(C)(C)[C@@H]1Cc2c(ccc3ccc(=O)oc23)O1 | u | -8 | 0% | i | i | 6
CCN1CCN(C(=O)CCN(CC(C)C)c2nc(-c3cccs3)nc3ccccc23)CC1 | -18% | x | -13% | x | x | x
CCCCOc1ccc(CC(=O)N(C)OC)cc1 | x | x | x | i | i | x
COc1ccc(NC(=O)C(=O)NCCC2CCCCN2S(=O)(=O)c2ccccc2)cc1 (stereo not given) | 3% | -10 | -10% | u | 4.6µM* | -1
COc1ccc(C(=O)N(Cc2ccccc2)Cc2ccccc2)cc1COc1ccc(NC(C)=O)cc1 | u | x | -13% | x | x | x
COc1cc(OC)c(C=CC(=O)c2ccccc2O)c(OC)c1 | 3% | 5 | u | i | u | 7
